# According to ChEMBL document CHEMBL3988442, “University of Dundee, Small-Polar-MMV Screening Library” (2021):
# For some of these results: Measured potencies and affinities stand elsewhere.
# Columns and labels:
# Set-up in all cases: scale not given: direction of the effect not stated beside the values
# [1] = target: Protein translocase subunit SecA (Escherichia coli (strain K12)) (UniProt P10408); test: Assay to Identify E. coli SecA ATPase Inhibitors; type: functional; settings: 30 µM
# [2] = target: T1, Ubiquitin-activating enzyme e1, putative (Leishmania donovani (strain BPK282A1)) (UniProt E9BSI1); test: Leishmania donovani Ubiquitin Activating Enzyme (LdE1); type: functional; settings: 30 µM
# T1 sequence (whole entry): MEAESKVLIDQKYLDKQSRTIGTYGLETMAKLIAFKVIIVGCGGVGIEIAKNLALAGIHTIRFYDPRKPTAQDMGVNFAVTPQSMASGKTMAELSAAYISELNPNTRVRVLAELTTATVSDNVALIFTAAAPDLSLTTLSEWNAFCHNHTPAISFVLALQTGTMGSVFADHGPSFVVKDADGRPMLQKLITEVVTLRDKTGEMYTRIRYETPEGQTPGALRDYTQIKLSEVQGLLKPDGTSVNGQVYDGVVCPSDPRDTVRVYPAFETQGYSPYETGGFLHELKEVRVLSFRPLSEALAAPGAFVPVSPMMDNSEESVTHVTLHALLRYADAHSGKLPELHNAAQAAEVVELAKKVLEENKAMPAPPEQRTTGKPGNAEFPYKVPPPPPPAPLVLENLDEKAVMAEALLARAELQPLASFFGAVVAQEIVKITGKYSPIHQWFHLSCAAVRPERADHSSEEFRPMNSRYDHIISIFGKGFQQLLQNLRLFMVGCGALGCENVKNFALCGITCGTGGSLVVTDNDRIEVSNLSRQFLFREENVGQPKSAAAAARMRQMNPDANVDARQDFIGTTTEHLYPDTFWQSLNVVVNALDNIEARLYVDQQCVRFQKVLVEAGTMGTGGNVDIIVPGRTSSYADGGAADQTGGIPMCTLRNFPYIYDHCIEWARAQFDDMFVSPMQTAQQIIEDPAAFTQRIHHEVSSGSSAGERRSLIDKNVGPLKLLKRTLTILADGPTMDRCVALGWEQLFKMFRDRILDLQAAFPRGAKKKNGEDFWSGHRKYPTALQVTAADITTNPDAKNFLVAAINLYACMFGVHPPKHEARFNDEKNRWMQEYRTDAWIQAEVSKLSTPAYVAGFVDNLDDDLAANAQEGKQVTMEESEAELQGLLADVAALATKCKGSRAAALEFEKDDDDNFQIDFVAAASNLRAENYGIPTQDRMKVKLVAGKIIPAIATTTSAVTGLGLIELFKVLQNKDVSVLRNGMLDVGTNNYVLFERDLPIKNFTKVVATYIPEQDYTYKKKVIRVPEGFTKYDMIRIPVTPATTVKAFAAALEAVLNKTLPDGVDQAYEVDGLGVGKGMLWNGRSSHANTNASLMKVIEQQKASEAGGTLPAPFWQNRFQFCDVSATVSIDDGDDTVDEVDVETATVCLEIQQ
# [3] = target: AMP-activated protein kinase, AMPK (Homo sapiens) (UniProt P54646+O43741+P54619+Q9UGJ0+Q9Y478+Q13131+Q9UGI9); test: AMP-dependent Kinase enzyme assay. An in vitro enzyme assay that detects ADP turnover that is directly proportional to AMPK activity. This uses naive AMPK that is activated during the assay with MK-8722; type: functional; settings: 30 µM
# [4] = target: Sialic acid-binding Ig-like lectin 9 (Homo sapiens) (UniProt Q9Y336); test: Hs-Siglec9 ALPHAscreen SOP 20170721; settings: 10 µM
# [5] = tested on: Trypanosoma cruzi; test: Trypanosoma cruzi phosphomannomutase and mannose-1-phosphate guanylyltransferase assay; type: functional; settings: 10 µM
# [6] = target: T2, Arginase-2, mitochondrial (Homo sapiens) (UniProt P78540); test: in vitro enzyme assay to detect the production of urea directly proportional to the activity of Arginase II; type: functional; settings: 33.3 µM; further: in the data most compounds retested in dose-response had high values
# T2 sequence (whole entry): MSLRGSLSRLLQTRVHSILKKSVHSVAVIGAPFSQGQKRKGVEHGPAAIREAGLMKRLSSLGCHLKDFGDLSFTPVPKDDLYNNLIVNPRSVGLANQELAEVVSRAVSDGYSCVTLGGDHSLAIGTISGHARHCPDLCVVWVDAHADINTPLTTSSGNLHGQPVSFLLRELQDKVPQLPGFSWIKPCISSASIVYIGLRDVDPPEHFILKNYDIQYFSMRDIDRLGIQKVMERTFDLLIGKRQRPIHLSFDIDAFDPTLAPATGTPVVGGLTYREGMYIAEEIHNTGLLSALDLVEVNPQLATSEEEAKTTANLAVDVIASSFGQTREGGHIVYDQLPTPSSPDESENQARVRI
# [7] = target: T3, Proteasome subunit beta (Trypanosoma cruzi) (UniProt O96673); test: Trypanosoma cruzi proteasome chymotrypsin-like activity (TcProtChymo) assay.; further: in the data most compounds retested in dose-response had high values; type: functional; settings: 9.37 µM
# T3 sequence (whole entry): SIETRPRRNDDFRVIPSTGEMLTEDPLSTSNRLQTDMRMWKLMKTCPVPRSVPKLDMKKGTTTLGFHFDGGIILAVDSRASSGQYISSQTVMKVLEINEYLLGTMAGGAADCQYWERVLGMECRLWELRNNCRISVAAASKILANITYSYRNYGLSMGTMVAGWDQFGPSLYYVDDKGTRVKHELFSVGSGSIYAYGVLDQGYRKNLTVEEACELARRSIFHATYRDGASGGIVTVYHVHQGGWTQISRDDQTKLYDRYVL
# [8] = species on record: Homo sapiens; test: To identify inhibition of the IFN signalling (Jak-Stat) pathway via expression of an eGFP reporter gene under the control of an IFN-stimulated response element (ISRE) containing MxA promoter.; type: functional; settings: 30 µM
# [9] = target: T4, Tyrosyl-tRNA synthetase, putative (Trypanosoma cruzi (strain CL Brener)) (UniProt Q4DSP6); test: Trypanosoma cruzi tyrosyl tRNA synthetase (TcYRS) _High Tyrosine SOP; type: functional; settings: 30 µM; further: in the data most compounds retested in dose-response had high values
# T4 sequence (whole entry): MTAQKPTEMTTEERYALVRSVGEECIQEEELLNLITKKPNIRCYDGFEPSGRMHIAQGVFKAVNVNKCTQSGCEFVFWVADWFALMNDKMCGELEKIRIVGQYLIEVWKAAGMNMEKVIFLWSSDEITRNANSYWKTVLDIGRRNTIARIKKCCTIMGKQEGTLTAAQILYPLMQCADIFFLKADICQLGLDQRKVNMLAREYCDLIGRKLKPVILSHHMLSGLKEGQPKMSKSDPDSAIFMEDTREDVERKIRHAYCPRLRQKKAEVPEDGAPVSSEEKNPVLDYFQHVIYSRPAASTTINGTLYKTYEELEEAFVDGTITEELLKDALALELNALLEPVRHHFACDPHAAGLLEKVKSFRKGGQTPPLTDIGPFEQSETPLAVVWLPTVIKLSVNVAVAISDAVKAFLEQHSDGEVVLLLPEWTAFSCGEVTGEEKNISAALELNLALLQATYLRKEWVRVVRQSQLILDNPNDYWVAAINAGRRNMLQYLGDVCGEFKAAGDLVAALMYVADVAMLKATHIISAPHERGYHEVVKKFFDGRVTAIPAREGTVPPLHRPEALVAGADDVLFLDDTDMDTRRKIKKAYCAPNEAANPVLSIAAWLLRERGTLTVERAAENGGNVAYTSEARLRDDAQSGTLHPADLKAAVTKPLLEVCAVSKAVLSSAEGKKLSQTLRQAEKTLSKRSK
# [10] = target: T4, Tyrosyl-tRNA synthetase, putative (Trypanosoma cruzi (strain CL Brener)); test: Trypanosoma cruzi tyrosyl tRNA synthetase (TcYRS) SOP; type: functional; settings: 30 µM
# [11] = target: Chromo domain-containing protein 1 (Saccharomyces cerevisiae (strain ATCC 204508 / S288c) (Baker's yeast)) (UniProt P32657); test: ScCHD-1 Enzyme Inhibition Assay; type: functional; settings: 30 µM; further: in the data most compounds retested in dose-response had high values
# Chromo domain-containing protein 1 (Saccharomyces cerevisiae (strain ATCC 204508 / S288c) (Baker's yeast)), sequence (P32657 whole entry, the tested form may be a part): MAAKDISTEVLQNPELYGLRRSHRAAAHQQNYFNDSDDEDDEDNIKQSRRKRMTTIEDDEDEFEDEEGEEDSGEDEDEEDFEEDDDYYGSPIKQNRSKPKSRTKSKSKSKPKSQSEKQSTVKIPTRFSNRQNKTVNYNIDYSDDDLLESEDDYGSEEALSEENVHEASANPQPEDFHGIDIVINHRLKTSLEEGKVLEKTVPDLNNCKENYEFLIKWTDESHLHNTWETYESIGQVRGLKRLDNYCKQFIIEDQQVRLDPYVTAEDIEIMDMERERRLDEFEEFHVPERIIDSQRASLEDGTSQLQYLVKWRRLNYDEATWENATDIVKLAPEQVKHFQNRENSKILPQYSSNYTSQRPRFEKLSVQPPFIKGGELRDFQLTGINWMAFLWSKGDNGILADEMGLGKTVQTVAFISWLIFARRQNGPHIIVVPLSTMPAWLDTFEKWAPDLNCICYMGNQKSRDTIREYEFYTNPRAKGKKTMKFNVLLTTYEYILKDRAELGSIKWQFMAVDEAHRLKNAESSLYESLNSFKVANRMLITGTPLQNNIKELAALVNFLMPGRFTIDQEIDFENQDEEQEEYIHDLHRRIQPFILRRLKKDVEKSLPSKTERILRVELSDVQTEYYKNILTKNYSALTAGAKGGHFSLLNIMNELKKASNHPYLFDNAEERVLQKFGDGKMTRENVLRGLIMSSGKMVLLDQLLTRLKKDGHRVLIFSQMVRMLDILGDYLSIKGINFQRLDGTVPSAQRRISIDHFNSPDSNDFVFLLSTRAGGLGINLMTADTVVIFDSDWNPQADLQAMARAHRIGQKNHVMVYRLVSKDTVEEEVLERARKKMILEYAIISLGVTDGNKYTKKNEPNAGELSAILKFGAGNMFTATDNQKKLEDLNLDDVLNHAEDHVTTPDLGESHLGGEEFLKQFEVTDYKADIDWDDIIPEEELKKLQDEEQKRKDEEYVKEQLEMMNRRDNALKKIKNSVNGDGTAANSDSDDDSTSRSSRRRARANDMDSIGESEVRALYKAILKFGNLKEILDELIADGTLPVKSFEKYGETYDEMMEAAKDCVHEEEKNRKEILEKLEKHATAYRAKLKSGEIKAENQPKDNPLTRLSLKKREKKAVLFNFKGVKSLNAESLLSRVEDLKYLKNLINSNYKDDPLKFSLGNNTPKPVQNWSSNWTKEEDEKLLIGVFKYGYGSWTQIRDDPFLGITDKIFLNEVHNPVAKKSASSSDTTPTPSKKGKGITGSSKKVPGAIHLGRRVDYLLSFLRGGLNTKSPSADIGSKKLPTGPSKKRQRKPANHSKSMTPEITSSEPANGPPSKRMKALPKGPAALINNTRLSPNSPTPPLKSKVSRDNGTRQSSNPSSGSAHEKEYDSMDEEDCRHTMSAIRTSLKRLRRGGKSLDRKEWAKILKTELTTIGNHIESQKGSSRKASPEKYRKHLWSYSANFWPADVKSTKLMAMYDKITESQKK
# Sialic acid-binding Ig-like lectin 9 (Homo sapiens), sequence (Q9Y336 whole entry): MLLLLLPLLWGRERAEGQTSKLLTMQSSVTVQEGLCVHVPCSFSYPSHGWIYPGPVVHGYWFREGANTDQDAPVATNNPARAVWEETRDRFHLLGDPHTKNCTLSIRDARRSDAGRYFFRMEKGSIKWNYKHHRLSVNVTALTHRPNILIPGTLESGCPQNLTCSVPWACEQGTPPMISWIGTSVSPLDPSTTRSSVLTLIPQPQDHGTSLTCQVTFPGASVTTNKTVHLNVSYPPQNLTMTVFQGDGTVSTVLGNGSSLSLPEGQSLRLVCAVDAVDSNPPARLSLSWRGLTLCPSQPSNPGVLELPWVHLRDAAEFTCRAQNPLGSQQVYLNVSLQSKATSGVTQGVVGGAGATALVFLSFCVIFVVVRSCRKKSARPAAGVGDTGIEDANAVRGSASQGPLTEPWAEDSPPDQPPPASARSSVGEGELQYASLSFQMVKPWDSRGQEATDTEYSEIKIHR
# Protein translocase subunit SecA (Escherichia coli (strain K12)), sequence (P10408 whole entry): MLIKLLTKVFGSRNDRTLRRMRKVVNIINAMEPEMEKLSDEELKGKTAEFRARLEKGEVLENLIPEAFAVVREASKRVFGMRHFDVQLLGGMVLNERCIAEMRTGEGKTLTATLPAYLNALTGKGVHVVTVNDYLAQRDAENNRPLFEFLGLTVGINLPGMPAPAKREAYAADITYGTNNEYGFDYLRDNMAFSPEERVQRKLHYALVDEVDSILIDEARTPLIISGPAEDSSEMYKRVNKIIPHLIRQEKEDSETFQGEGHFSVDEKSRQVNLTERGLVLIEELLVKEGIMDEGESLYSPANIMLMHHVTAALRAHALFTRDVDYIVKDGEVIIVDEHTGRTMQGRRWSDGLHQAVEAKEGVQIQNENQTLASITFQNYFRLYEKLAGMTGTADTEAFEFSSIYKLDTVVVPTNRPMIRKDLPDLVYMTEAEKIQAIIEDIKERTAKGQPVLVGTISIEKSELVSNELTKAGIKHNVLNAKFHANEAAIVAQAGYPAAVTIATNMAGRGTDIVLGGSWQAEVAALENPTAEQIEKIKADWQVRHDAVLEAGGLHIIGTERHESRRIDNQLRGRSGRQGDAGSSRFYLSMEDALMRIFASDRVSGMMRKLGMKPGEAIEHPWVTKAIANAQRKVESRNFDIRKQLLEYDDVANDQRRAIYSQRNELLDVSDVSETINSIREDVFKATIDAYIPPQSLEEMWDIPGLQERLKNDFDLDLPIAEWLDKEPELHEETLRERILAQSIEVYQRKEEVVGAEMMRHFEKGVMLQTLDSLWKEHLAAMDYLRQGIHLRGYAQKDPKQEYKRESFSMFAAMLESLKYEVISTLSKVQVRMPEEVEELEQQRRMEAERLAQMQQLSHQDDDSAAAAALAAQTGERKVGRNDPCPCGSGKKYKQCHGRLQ
SMILES,Percent Effect [1] [%],Percent Effect [2] [%],Percent Effect [3] [%],Percent Effect [4] [%],Percent Effect [5] [%],Percent Effect [6] [%],Percent Effect [7] [%],Percent Effect [8] [%],Percent Effect [9] [%],Percent Effect [10] [%],Percent Effect [11] [%]
O=C(c1cncc(N2CCC3(CCNCC3)CC2)n1)N1CCCC1,-4.3,18.7,1.16,15.6,5.94,33.9,23.7,12.9,7.1,21,-13.4
CNS(=O)(=O)c1ccc(C(=O)NC2CCc3nc(C)cn3C2)o1 (stereo not given),-4.88,7.89,5.73,6.53,2.26,-3.45,11,-11.5,3.43,17.1,-10.4
COCC1CN(C(=O)c2ccnnc2)Cc2c1cnn2C (stereo not given),-3.58,-5.33,7.75,-1.95,4.33,-3.5,9.6,9.47,4.25,1.28,-4.09
Cc1cc(=O)[nH]c(CCNC(=O)C(c2ccc(F)cc2)N(C)C)n1 (stereo not given),6.03,11,-3.97,1.73,-5.75,-14,13.3,26.9,10.4,11.1,0.214
Cc1[nH]ccc1C(=O)Nc1cccc(CN2CCC(CO)CC2)c1,-3.65,23.7,-7.05,-13.3,0.876,-17.8,8.34,30.6,3.19,13,-9.32
N#Cc1cccc(CN2CC[C@@H]3[C@@H]2CC(=O)N3Cc2cccnc2)c1,-2.43,16,12.4,1.95,-4.72,-1.17,13.7,-10.2,3.19,11.5,-1.86
Cc1csc(CNC(=O)N(C)Cc2cnn(C)c2)n1,-2.05,21.6,-6.61,2.62,4.18,-4.25,16.5,12.9,5.94,23.2,-4.86
CCC(O)CN1CCN(C(=O)c2ccnc(N(C)C)c2)CC1 (stereo not given),-1.16,5.41,-5.16,13,6.37,14.3,4.83,-0.0962,1.59,12.2,-4.75
CCc1cnc(N2CCC(=O)N(CC3CC3)C(C(C)C)C2)nc1 (stereo not given),3.49,13.5,-2.35,11.8,-0.965,4.29,8.62,29.3,3.7,12.2,-1.36
Cc1noc2ncc(C(=O)N(CC3CCOC3)C3CC3)cc12 (stereo not given),-0.0275,7.89,-3.99,3.92,-9.59,3.45,7.69,24.4,0.49,4.88,-5.66
CCS(=O)(=O)N(C)C(=O)c1cc(C)n(-c2cccc(OC)c2)c1C,-6.4,20.2,-7.29,7.26,3.68,-5.32,4.34,28.1,4.43,21.5,-8.76
COc1ccccc1CC(=O)NS(=O)(=O)c1cncc(Br)c1,-4.15,2.6,4.69,-5.24,-1.87,2.13,1.35,21.7,-4.85,-4.88,-7.14
CC(=O)N(Cc1noc(C)n1)C1CCN(Cc2ccccc2C#N)C1 (stereo not given),-1.89,3.8,1.41,1.68,1.74,5.38,6.17,-5.16,0,5.06,0.362
COCc1nc2n(n1)CCCC2Nc1nc(C2CC2)ns1 (stereo not given),-2.6,5.33,-1.82,23.5,2.82,16.1,13.6,-2.26,4.92,13.6,-5.92
O=C(NCc1ccccn1)[C@H]1COC[C@H]2CN(Cc3ccoc3)C[C@H]21,-2.43,2.7,6.89,-1.93,-6.16,2.87,20.3,-4.49,5.41,7.69,-5.52
COc1cc(N2C[C@@H]3COC[C@]3(COc3ccc(C#N)cn3)C2)ncn1,-3.38,13.5,2.34,2.33,4.01,9.24,12.6,35.9,4.32,7.69,1.63
CSCCC(=O)N1CCC(Oc2cc(C)ccc2F)(C(=O)O)CC1,-1.39,-1.39,-5.71,-2.17,-2.43,-1.32,0.351,-30.7,-2.1,2.56,2.79
O=C(NCC(F)F)N1CCC(n2ccc(C(F)(F)F)n2)CC1,-2.09,5.48,-1.59,3.79,5.09,8.64,10.3,0.988,2.15,7.5,-4.48
C[C@@H]1CN(C(=O)c2ccsc2)C[C@]12CCN(c1ccsc1)C2=O,-3.14,0,13.8,-0.135,-3.54,-1.63,2.91,5.8,5.32,3.85,0.408
CCn1cnnc1CNC(=O)N1CCN(c2cccc(OC)c2)CC1,-4.11,20.8,-7.68,2.16,-3.75,-0.356,12.3,25.9,12.6,14.6,-9.3
